Test results published in PubChem BioAssay (EPA / NIEHS).
Calls of active or inactive are those of the source. Rule for the calls: active = hit-call score of the fitted dose curve at least 0.9, where 1 is the maximum; inactive = score below 0.9.

Assay: ATG_SREBP_CIS: Attagene CIS-FACTORIAL HepG2 Assay for human Sterol Regulatory Element Binding (SREBP) (AID 2282962)
Details: HepG2 Attagene cis-factorial SREBP reporter, mRNA; actives raise or lower the signal
Protocol: ATG_CIS is a cell-based, multiplexed-readout assay that uses HepG2, a human liver cell line, with measurements taken at 24 hours after chemical dosing in a 24-well plate.ATG_SREBP_CIS is one of 52 assay component(s) measured or calculated from the ATG_CIS assay. It is designed to make measurements of mRNA induction, a form of inducible reporter, as detected with fluorescence intensity signals by Reverse transcription polymerase chain reaction (RT-PCR) and Capillary electrophoresis technology.Data from the assay component ATG_SREBP_CIS was analyzed into 1 assay endpoint. This assay endpoint, ATG_SREBP_CIS, was analyzed with bidirectional fitting relative to DMSO as the negative control and baseline of activity. Using a type of inducible reporter, measures of mRNA for gain or loss-of-signal activity can be used to understand the reporter gene at the transcription factor-level as they relate to the gene SREBF1. Furthermore, this assay endpoint can be referred to as a primary readout, because this assay has produced multiple assay endpoints where this one serves a reporter gene function. To generalize the intended target to other relatable targets, this assay endpoint is annotated to the dna binding intended target family, where the subfamily is basic helix-loop-helix leucine zipper.
Human liver HepG2 cells are transiently transfected with multiple reporter transcription units (MRTUs) in 6-well plates using FuGene 6 reagent (Roche; 3 ml FuGene/1 mg DNA). The MRTU constructs are regulated by a cis-regulating element (promoter). […] A major difference between the CIS and TRANS system is that in CIS activities of endogenous TFs are measured, whereas the TRANS assay evaluates changes in activities of exogenous, chimeric NR-Gal4 proteins. […] At the end of 24 hour incubation, total RNA was isolated using TriZol reagent (Invitrogen). The isolated RNA is then reverse-transcribed using oligo(dT) primer and Mo-MLV reverse transcriptase (Invitrogen) with DNAse I (Ambion) treatment for 30 min. The one-tenth of the produced cDNA was amplified by PCR using Taq DNA polymerase (Invitrogen) and two reporter sequence-specific primers. The PCR products were fluorescently labeled by primer extension with 6-arboxyfluorescein (6-FAM) 5'-labeled reporter sequence-specific primer (2 min at 95 C, 20 s at 68 C and 10 min at 72 C) and these products were digested with 5U of HpaI (New England Biolabs) for 2h at 37 C. The fragments were purified using Qiaquick PCR columns (Qiagen), analyzed on an ABI 3130xL genetic analyzer (Applied Biosystems) with peak positions identified by using a set of X-rhodamine (ROX)-labeled MapMarker1000 molecular weight standards (BioVentures). The raw capillary electrophoresis data was processed using Attagraph software (Attagene).
For c1ccc2c(c1)CCCC2, the outcome was “inactive”.
In the case of O=[N+]([O-])O.O=[N+]([O-])O.[Cd], the outcome is reported as “inactive”.
For S=c1[nH]c2ccccc2[nH]1, the outcome was “inactive”.
With O=C(CCN1CC1)OCC(CO)(COC(=O)CCN1CC1)COC(=O)CCN1CC1 the outcome was “inactive”.
With COc1ncc(F)c2nc(S(=O)(=O)Nc3c(F)cccc3F)nn12 the outcome was “inactive”.
With C[C@]12CC[C@H]3[C@@H](CC[C@@]45O[C@@H]4C(O)=C(C#N)C[C@]35C)[C@@H]1CC[C@@H]2O the outcome was “inactive”.
For CNC(=O)Oc1cc(C)c(SC)c(C)c1, the outcome was “inactive”.
With C=CCc1ccc(OC(=O)Cc2ccccc2)c(OC)c1 the outcome was “inactive”.
With O=C=Nc1ccccc1 the outcome was “inactive”.
With C#CC1(O)CCCCC1 the outcome was “inactive”.
With CC(C)COP(=O)(OCC(C)C)OCC(C)C the outcome was “inactive”.
For C[C@]12CC[C@H](O)C[C@H]1CC[C@@H]1[C@@H]2C[C@@H](O)[C@]2(C)[C@@H](C3=CC(=O)OC3)CC[C@]12O, the AC50 was 1.74 µM (active).
With Oc1ccc(Cl)cc1 the outcome was “inactive”.
In the case of CCOC(=O)COc1ccc(Cl)cc1Cl, the outcome is reported as “inactive”.
In the case of CC(C)CCCCCCCOC(=O)c1ccccc1C(=O)OCCCCCCCC(C)C, the outcome is reported as “inactive”.
In the case of C=COCCCl, the outcome is reported as “inactive”.
In the case of CNC(=N[N+](=O)[O-])NCC1CCOC1 (stereo not given), the outcome is reported as “inactive”.
For CN1C(=O)CCS(=O)(=O)C1c1ccc(Cl)cc1 (stereo not given), the outcome was “inactive”.
In the case of C=Cc1cccc(CCl)c1, the outcome is reported as “inactive”.
With CC(=O)/C=C/c1ccccc1 the outcome was “inactive”.
In the case of N#Cc1cc(I)c(O)c(I)c1, the outcome is reported as “inactive”.
For [Cl-].[Cl-].[Cl-].[Yb+3], the outcome was “inactive”.
In the case of Nc1ccccc1, the outcome is reported as “inactive”.
In the case of ClCCCCCCCl, the outcome is reported as “inactive”.
For O=C(NCNC(=O)NC1C(=O)NC(=O)N1CO)NC1C(=O)NC(=O)N1CO (stereo not given), the outcome was “inactive”.
For Cc1cc(C)c(C2=C(OC(=O)CC(C)(C)C)C3(CCCC3)OC2=O)c(C)c1, the AC50 was 166 µM (active).
In the case of O=[N+]([O-])c1cc([N+](=O)[O-])c2ccccc2c1, the outcome is reported as “inactive”.
For [N-]=[N+]=CC(=O)OC[C@H](N)C(=O)O, the outcome was “inactive”.
With O=P(O)(Oc1ccccc1)Oc1ccccc1 the outcome was “inactive”.
For O=C(O)COc1ccccc1, the outcome was “inactive”.
With CCCOC(=O)c1ccccc1C(=O)OCCC the outcome was “inactive”.
With CCC(=O)c1ccc(Cl)cc1 the outcome was “inactive”.
For O=CNC(N1CCN(C(NC=O)C(Cl)(Cl)Cl)CC1)C(Cl)(Cl)Cl (stereo not given), the outcome was “inactive”.
For c1cc(OCC2CO2)ccc1Cc1ccc(OCC2CO2)cc1 (stereo not given), the AC50 was 33.4 µM (active).
In the case of CCN(CC)C(=S)S, the outcome is reported as “inactive”.
For ClC1=C(Cl)[C@]2(Cl)[C@@H]3[C@@H](Cl)[C@H](Cl)C[C@@H]3[C@@]1(Cl)C2(Cl)Cl, the outcome was “inactive”.
With c1ccc(P(c2ccccc2)c2ccccc2)cc1 the outcome was “inactive”.
With CC(C)C#N the outcome was “inactive”.
For CCOC(=O)NC(=S)Nc1ccccc1NC(=S)NC(=O)OCC, the outcome was “inactive”.
In the case of BrCBr, the outcome is reported as “inactive”.
